According to PubChem BioAssay (NCI):
About 83,000 compounds went through this panel and 20% of them were active in at least one assay; those are over-represented in the sample as a whole.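 A percent growth of 40 corresponds to 60% growth inhibition; 0 means no net growth; -100 means all cells died. Active threshold: below 10.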 The source made the active and inactive calls.

Experiments:
Assay in all cases: NCI-60 one-dose screen, 48 h (100 = growth as untreated, 0 = no growth, -100 = all killed)
Conditions in all cases: 10 µM unless noted
NCI-H23 lung = system: NCI-H23 lung
NCI-H226 lung = system: NCI-H226 lung
NCI-H322M lung = system: NCI-H322M lung
HOP-62 NSCLC = system: HOP-62 NSCLC
NCI-H460 lung = system: NCI-H460 lung
NCI-H522 lung = system: NCI-H522 lung
A549/ATCC NSCLC = system: A549/ATCC NSCLC
786-0 renal = system: 786-0 renal
COLO 205 colon = system: COLO 205 colon
DU-145 prostate = system: DU-145 prostate
K-562 leukemia = system: K-562 leukemia
MALME-3M melanoma = system: MALME-3M melanoma
MDA-MB-231 breast = system: MDA-MB-231 breast
RXF 393 renal = system: RXF 393 renal
SF-268 CNS = system: SF-268 CNS
SF-295 CNS = system: SF-295 CNS
SF-539 CNS = system: SF-539 CNS
UACC-257 melanoma = system: UACC-257 melanoma
M14 melanoma = system: M14 melanoma
HOP-92 NSCLC = system: HOP-92 NSCLC

Measured: growth

C=C1CCC2C3(C)COC(c4ccccc4)OC3CCC2(C)C1/C=C/C1=CCOC1=O (centres undefined)
active: RXF 393 renal -14.6%
inactive: NCI-H23 lung 74.6% | NCI-H226 lung 85.8% | NCI-H322M lung 64.3% | HOP-62 NSCLC 113% | NCI-H460 lung 93.6% | NCI-H522 lung 63.6% | A549/ATCC NSCLC 43.5% | 786-0 renal 94.3% | COLO 205 colon 17.4% | DU-145 prostate 14.9% | K-562 leukemia 32.4% | MALME-3M melanoma 105% | MDA-MB-231 breast 89.7% | SF-268 CNS 73.2% | SF-295 CNS 105% | SF-539 CNS 63.6% | UACC-257 melanoma 65.9% | M14 melanoma 53.4%

COc1ccc(N2CCN(Cc3cc(C(=O)/C=C/c4c[nH]c5ccccc45)ccc3O)CC2)cc1
inactive: NCI-H23 lung 102% | NCI-H226 lung 100% | NCI-H322M lung 100% | HOP-62 NSCLC 89% | NCI-H460 lung 106% | A549/ATCC NSCLC 102% | 786-0 renal 105% | COLO 205 colon 107% | DU-145 prostate 114% | K-562 leukemia 101% | MALME-3M melanoma 95.6% | MDA-MB-231 breast 103% | RXF 393 renal 104% | SF-268 CNS 101% | SF-539 CNS 96.6% | UACC-257 melanoma 102% | M14 melanoma 102%

COc1ccc(-c2ccc(C)n2-c2ccc(-c3nc4cc(Cl)ccc4s3)cc2)cc1
inactive: NCI-H23 lung 83.4% | NCI-H226 lung 78.7% | NCI-H322M lung 103% | HOP-62 NSCLC 102% | NCI-H460 lung 99.7% | A549/ATCC NSCLC 95.5% | 786-0 renal 106% | COLO 205 colon 95.9% | DU-145 prostate 112% | MALME-3M melanoma 102% | MDA-MB-231 breast 85.8% | RXF 393 renal 114% | SF-268 CNS 111% | SF-295 CNS 96.6% | SF-539 CNS 109% | UACC-257 melanoma 107% | M14 melanoma 107%

Cc1ccc(Cc2c(C=O)nc(N)[nH]c2=O)c2ccccc12
inactive: NCI-H23 lung 97.7% | NCI-H226 lung 98.6% | NCI-H322M lung 119% | HOP-62 NSCLC 96.2% | NCI-H460 lung 109% | NCI-H522 lung 118% | A549/ATCC NSCLC 86.6% | 786-0 renal 89.8% | COLO 205 colon 95.5% | DU-145 prostate 113% | K-562 leukemia 107% | MALME-3M melanoma 98.2% | MDA-MB-231 breast 107% | RXF 393 renal 106% | SF-295 CNS 118% | SF-539 CNS 102% | UACC-257 melanoma 93.2% | M14 melanoma 101%

CC(C)(C)c1[nH]nc2c1C(c1cc3ccccc3[nH]c1=O)Nc1cc(C(=O)Nc3ccc(Cl)cc3)ccc1N2 (centres undefined)
inactive: NCI-H23 lung 78.9% | NCI-H226 lung 105% | NCI-H322M lung 78.6% | HOP-62 NSCLC 83.6% | NCI-H460 lung 74.1% | NCI-H522 lung 74.5% | A549/ATCC NSCLC 89.6% | 786-0 renal 66.1% | COLO 205 colon 83.6% | DU-145 prostate 83.8% | K-562 leukemia 39.2% | MALME-3M melanoma 80.6% | MDA-MB-231 breast 85.6% | RXF 393 renal 43.9% | SF-268 CNS 62.2% | SF-295 CNS 38.5% | SF-539 CNS 85.8% | UACC-257 melanoma 83.9% | M14 melanoma 53.5%

CCCCCCCCN(CCCCCCCC)CCCCCCNc1cc(OC)cc2cccnc12
inactive: NCI-H23 lung 55.6% | NCI-H226 lung 100% | NCI-H322M lung 88.5% | HOP-62 NSCLC 96.7% | NCI-H460 lung 92.8% | NCI-H522 lung 92.1% | A549/ATCC NSCLC 105% | 786-0 renal 93.7% | COLO 205 colon 33.3% | DU-145 prostate 27.4% | K-562 leukemia 80.1% | MALME-3M melanoma 61.7% | MDA-MB-231 breast 52% | RXF 393 renal 108% | SF-268 CNS 83.4% | SF-295 CNS 109% | SF-539 CNS 111% | UACC-257 melanoma 18.2%
active: M14 melanoma -1.6%

CCN1CCN(c2nc(NNC(=O)c3ccccc3)nc(N3CCN(C(c4ccccc4)c4ccccc4)CC3)n2)CC1
active: NCI-H460 lung 3.33% | COLO 205 colon -57% | K-562 leukemia 9.4% | MALME-3M melanoma 4.38% | M14 melanoma 0.297%
inactive: NCI-H23 lung 67.5% | NCI-H226 lung 73% | NCI-H322M lung 90.3% | HOP-62 NSCLC 79.7% | NCI-H522 lung 65.8% | A549/ATCC NSCLC 54.2% | 786-0 renal 66.4% | DU-145 prostate 71.9% | MDA-MB-231 breast 71.7% | RXF 393 renal 59.7% | SF-268 CNS 76.9% | SF-295 CNS 79.3% | SF-539 CNS 73.1% | UACC-257 melanoma 13.9%

COc1c2occc2c(OC)c2c(=O)c(-c3cc(-c4ccc(F)cc4)c(C#N)c(N)n3)c(C)oc12
inactive: NCI-H23 lung 36.1% | NCI-H226 lung 72.1% | NCI-H322M lung 40.3% | HOP-62 NSCLC 27.9% | NCI-H460 lung 24.9% | NCI-H522 lung 49.4% | A549/ATCC NSCLC 25.2% | 786-0 renal 51.2% | COLO 205 colon 27.2% | DU-145 prostate 30.3% | K-562 leukemia 19.5% | MALME-3M melanoma 88.8% | MDA-MB-231 breast 30% | RXF 393 renal 44.4% | SF-268 CNS 35.5% | SF-295 CNS 56.5% | SF-539 CNS 67.7% | M14 melanoma 70.6%

COc1ccc(Cn2cc3c(c2-c2cc(OC)c(OC)c(OC)c2)CCc2cnoc2-3)cc1
active: NCI-H460 lung 4.4% | COLO 205 colon -27.7% | SF-295 CNS 1.12% | SF-539 CNS 2.64% | M14 melanoma 7.62%
inactive: NCI-H23 lung 22.8% | NCI-H226 lung 19.8% | NCI-H322M lung 35.8% | HOP-62 NSCLC 64.2% | NCI-H522 lung 24.7% | A549/ATCC NSCLC 25.2% | 786-0 renal 36.3% | DU-145 prostate 20.2% | K-562 leukemia 14.6% | MDA-MB-231 breast 14% | RXF 393 renal 17.1% | SF-268 CNS 40.9% | UACC-257 melanoma 67.6%

COc1ccc(-c2ccc(-c3ccc(-c4ccc(C(=N)N)cc4)s3)s2)cc1OC
inactive: NCI-H23 lung 88.7% | NCI-H226 lung 96.7% | NCI-H322M lung 111% | HOP-62 NSCLC 86% | NCI-H460 lung 97.7% | NCI-H522 lung 99.9% | A549/ATCC NSCLC 43.1% | 786-0 renal 93% | DU-145 prostate 36.4% | MALME-3M melanoma 92.6% | MDA-MB-231 breast 80.2% | SF-268 CNS 87.1% | SF-295 CNS 99.7% | SF-539 CNS 88.9% | UACC-257 melanoma 103% | M14 melanoma 99%
active: COLO 205 colon -14.7% | K-562 leukemia -50%

Clc1ccc2c(NC3CCC(NC4CCCCC4)CC3)ccnc2c1 (centres undefined)
active: COLO 205 colon -71.5% | K-562 leukemia 0.509% | SF-539 CNS 0.613% | UACC-257 melanoma -51.5%
inactive: NCI-H23 lung 68.1% | NCI-H226 lung 79.7% | NCI-H322M lung 109% | HOP-62 NSCLC 61.6% | NCI-H460 lung 77.5% | NCI-H522 lung 62.2% | A549/ATCC NSCLC 65.6% | 786-0 renal 59.8% | DU-145 prostate 80.9% | MALME-3M melanoma 34.6% | MDA-MB-231 breast 45.4% | RXF 393 renal 51.2% | SF-268 CNS 84.7% | SF-295 CNS 60.1%

COc1ccc(-c2[nH]nc(N)c2-c2cc(OC)c3c(c2)OCO3)cc1
active: NCI-H522 lung -21%
inactive: NCI-H23 lung 63.4% | NCI-H226 lung 84.9% | NCI-H322M lung 92.9% | HOP-62 NSCLC 59.8% | NCI-H460 lung 33.1% | A549/ATCC NSCLC 52% | 786-0 renal 77.6% | COLO 205 colon 61.3% | DU-145 prostate 92.3% | K-562 leukemia 22.4% | MALME-3M melanoma 46.9% | MDA-MB-231 breast 43% | RXF 393 renal 95.9% | SF-268 CNS 64.9% | SF-295 CNS 53.9% | SF-539 CNS 59.3% | UACC-257 melanoma 79.3% | M14 melanoma 22.1%

COc1cc(/C=C/C(=O)c2cccc(-n3cc(-c4cc(OC)c(OC)c(OC)c4)[nH]c3=O)c2)cc(OC)c1OC
active: NCI-H23 lung 6.11% | NCI-H460 lung -1.97% | NCI-H522 lung -66.8% | COLO 205 colon -36.1% | K-562 leukemia 0.136% | RXF 393 renal -79.5% | SF-539 CNS -86.1% | M14 melanoma -0.87%
inactive: NCI-H226 lung 58% | NCI-H322M lung 46% | HOP-62 NSCLC 42.9% | A549/ATCC NSCLC 35.1% | 786-0 renal 19% | DU-145 prostate 12.5% | MALME-3M melanoma 28.9% | MDA-MB-231 breast 35.4% | SF-268 CNS 20.9% | UACC-257 melanoma 37.2%

O=C(Nc1ccncc1)C(=O)c1cn(S(=O)(=O)c2ccc(Oc3ccccc3)cc2)c2ccccc12
inactive: NCI-H23 lung 77.5% | NCI-H226 lung 103% | HOP-62 NSCLC 88% | NCI-H460 lung 72.1% | HOP-92 NSCLC 71.6% | NCI-H522 lung 87.4% | A549/ATCC NSCLC 71.8% | 786-0 renal 89.2% | COLO 205 colon 107% | DU-145 prostate 96.8% | K-562 leukemia 81.5% | MALME-3M melanoma 84.9% | MDA-MB-231 breast 68.9% | RXF 393 renal 110% | SF-268 CNS 109% | SF-295 CNS 60% | SF-539 CNS 96.5% | UACC-257 melanoma 103% | M14 melanoma 102%

COc1ccc(-c2nc(/C=C3/C(=O)Nc4ccc(F)cc43)c3ccccn23)cc1
inactive: NCI-H23 lung 97.8% | NCI-H226 lung 114% | HOP-62 NSCLC 108% | NCI-H460 lung 94.8% | HOP-92 NSCLC 92.3% | NCI-H522 lung 104% | A549/ATCC NSCLC 99.4% | 786-0 renal 98.8% | COLO 205 colon 97.3% | DU-145 prostate 102% | K-562 leukemia 87.2% | MALME-3M melanoma 130% | MDA-MB-231 breast 89.2% | RXF 393 renal 112% | SF-268 CNS 107% | SF-295 CNS 140% | SF-539 CNS 117% | UACC-257 melanoma 102% | M14 melanoma 106%

COc1ccc(/C=C2/C(=O)NC(SCC(=O)N3CCN(c4cc5c(cc4F)c(=O)c(C(=O)O)cn5C4CC4)CC3)=NC2N)cc1OC (centres undefined)
inactive: NCI-H23 lung 102% | NCI-H226 lung 98.5% | HOP-62 NSCLC 110% | NCI-H460 lung 107% | HOP-92 NSCLC 101% | NCI-H522 lung 99% | A549/ATCC NSCLC 107% | 786-0 renal 102% | COLO 205 colon 113% | DU-145 prostate 104% | K-562 leukemia 107% | MALME-3M melanoma 108% | MDA-MB-231 breast 106% | RXF 393 renal 109% | SF-268 CNS 96.8% | SF-295 CNS 93.9% | SF-539 CNS 101% | UACC-257 melanoma 108% | M14 melanoma 106%
